Data: PubChem BioAssay AID720664 (National Center for Advancing Translational Sciences (NCATS), 2013)
Results filed as inconclusive are left out. Unmarked numbers belong to inactive results. Activity calls are given as the source filed them. Calls follow the shape of the dose curve; as a rule, active = well fitted inhibition curve with a large enough effect; inconclusive = small, poorly fitted or top-dose-only effect; inactive = flat fitted curve, though single readings scatter.

What follows are molecules tested against Galactokinase (Homo sapiens) (UniProt P51570) (assay: qHTS for Inhibitors of Human Galactokinase (GALK): SAR round 3). Conditions: ADP detection luminescence, 1 h; series mostly up to 57.5 µM; activity change, negative = inhibition: at the top concentration.
Description: Inherited deficiency of galactose-1-phosphate uridyltransferase (GALT) can result in a potentially lethal disorder called Classic Galactosemia (OMIM 230400). Several lines of evidence indicate that an elevated level of galactose-1-phosphate (gal-1-p), the product of galactokinase (GALK), is a major, if not sole, pathogenic mechanism in patients with classic galactosemia. Therefore, finding inhibitors of GALK is a potential novel therapy for this inherent metabolic disease and is the long term goal of this project. Active compounds observed in the qHTS GALK assay (AID: 1868) were cherry picked and re-screened for validation. GALK (provided by Kent Lai) was assayed using ATP and D-(+)-Galactose (Sigma-Aldrich cat# G0750) as substrates. Promega ADP-Glo technology was used to detect the ADP product formed after the kinase reaction. Kinase reactions with and without GALK were used as negative and positive controls together with Protein Tyrosine Phosphatase CD45 inhibitor (EMD Bioscience cat# 540215) which is shown to inhibit GALK activity. Decrease in activity corresponds to inhibition of the enzyme, the desired outcome for this assay. NIH Molecular Libraries Probe Production Network [MLPCN] NIH Chemical Genomics Center [NCGC] Grant: MH085689-01 PI Name: Kent Lai, University of Utah
Three uL/well of ATP-buffer solution (35 uM ATP, 20mM HEPES pH8.0, 5 mM MgCl2, 60 mM NaCl, 1 mM DTT, 0.01% BSA final concentration) was dispensed into 1536-well, assay plates (Greiner, solid white medium-binding plates) with Aurora Discovery BioRAPTR Flying Reagent Dispenser (FRD; Beckton-Dickenson). Compound and control solution (23 nL) was transferred to the assay plate using the Kalypsys 1536-pin tool apparatus. One uL/well GALK-galactose solution (5 nM GALK, 100 uM galactose, 20 mM HEPES pH8.0, 5 mM MgCl2, 60 mM NaCl, 1 mM DTT, 0.01% BSA final concentration) was then added using the FRD yielding a total kinase reaction volume of 4 uL/ well. After 1 hour of room temperature incubation, 4 uL Kinase-Glo Plus reagent was added for a final assay volume of 8 uL/well. Luminescence was detected with the ViewLux plate reader (Perkin Elmer, Waltham, MA) after 2 min incubation using a 1 sec exposure time and 2x binning.

Galactokinase (Homo sapiens), sequence (P51570 whole entry, looked up): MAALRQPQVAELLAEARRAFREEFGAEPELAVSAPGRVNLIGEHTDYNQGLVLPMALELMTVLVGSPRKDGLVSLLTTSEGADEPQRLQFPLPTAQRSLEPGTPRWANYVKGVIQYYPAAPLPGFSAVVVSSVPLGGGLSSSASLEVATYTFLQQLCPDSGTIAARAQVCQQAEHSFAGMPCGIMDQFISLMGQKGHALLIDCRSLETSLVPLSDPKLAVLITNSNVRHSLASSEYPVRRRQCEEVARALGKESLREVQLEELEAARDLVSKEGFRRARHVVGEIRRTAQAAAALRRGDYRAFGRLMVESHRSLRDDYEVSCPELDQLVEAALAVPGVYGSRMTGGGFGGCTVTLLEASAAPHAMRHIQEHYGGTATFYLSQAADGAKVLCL

SMILES | activity change, negative = inhibition [%] | Potency
O=C1CCCC2=C1C(c1[nH]ncc1Cl)NC(=NCc1cccnc1)N2 (stereo not given) | -7.25 | 
O=C1CCCC2=C1C(c1[nH]ncc1Cl)N=C(Nc1ccccc1)N2 (stereo not given) | 1.36 | 
O=C1CCCC2=C1C1(CCSCC1)N=C(Nc1nc3ccccc3o1)N2 |  | 3.43 µM (active)
O=C1CCCC2=C1C(c1[nH]ncc1Cl)N=C(Nc1nc3cc([S+](=O)([O-])N4CCCC4)ccc3o1)N2 (stereo not given) | -1.17 | 
CC1(C)CC(=O)C2=C(C1)NC(Nc1nc3ccccc3o1)=NC21CCCC1 | -18.6 | 
CC1=C(C(=O)Nc2nc3ccccc3s2)C(c2[nH]ncc2Cl)N=C(Nc2nc3ccccc3o2)N1 (stereo not given) | -9.72 | 
CC(C)CN1CC2=C(C1=O)C(c1ccccc1Cl)N=C(Nc1nc3ccccc3o1)N2 (stereo not given) | -8.14 | 
CN1C(=O)NC(c2ccccc2Cl)C2=C1CCCC2=O (stereo not given) | -7.27 | 
Cc1nc(NC2=NC(c3ccccc3Cl)C3=C(CCCC3=O)N2)oc1C (stereo not given) | 2.17 | 
CC1=C(C(=O)NC2CC2)C(c2[nH]ncc2Cl)N=C(Nc2nc3ccccc3o2)N1 (stereo not given) | -24.1 | 
O=C1CCCC2=C1C(c1c(Cl)cccc1Cl)N=C(Nc1nc3ccccc3o1)N2 (stereo not given) | -16.4 | 
O=C1CCCC2=C1C(c1[nH]ncc1Cl)NC(=NCc1ccccn1)N2 (stereo not given) | 1.69 | 
O=C1CCCC2=C1C(c1[nH]ncc1Cl)NC(=NCCc1cccnc1)N2 (stereo not given) | 1.96 | 
Nc1ncc(S(=O)(=O)N2CCOCC2)s1 | -3.83 | 
O=C1CCCC2=C1C(c1[nH]ncc1Cl)NC(=NCc1nccs1)N2 (stereo not given) | 3.63 | 
O=C1CCCC2=C1C1(CCCC1)N=C(Nc1nc3ccccc3n1Cc1ccccc1)N2 | 6.14 | 
O=C1CCCC2=C1C1(CCCC1)N=C(Nc1nc3ccccc3o1)N2 | -28.9 | 
O=C1CCCC2=C1C(c1ccncc1)N=C(Nc1nc3ccccc3o1)N2 (stereo not given) | -5.76 | 
CC1=C(C(=O)c2ccccc2)C(c2ccccc2Cl)N=C(Nc2nc3ccccc3o2)N1 (stereo not given) | -4.91 | 
CC1=C(C(=O)NC2CCCC2)C(c2[nH]ncc2Cl)N=C(Nc2nc3ccccc3o2)N1 (stereo not given) | -7.46 | 

SMILES | activity change, negative = inhibition [%] | Potency
O=c1cc(CN2CCCN(c3ccc(C(F)(F)F)cn3)CC2)nc2ccccn12 | -2.21 | 
COC(=O)c1ccccc1NC(=O)c1ccccc1OC(F)F | 0.981 | 
O=C1CCCC2=C1C(c1[nH]ncc1Cl)N=C(Nc1nc3cc(Cl)ccc3o1)N2 (stereo not given) | 3.78 | 
CCc1ccc2oc(=O)cc(CN3CCN(c4ccccc4F)CC3)c2c1 | 4.45 | 
COc1ccc(C2N=C(Nc3nc4ccccc4o3)NC3=C2C(=O)CCC3)cc1 (stereo not given) | -7.29 | 
O=C1CCCC2=C1C(c1[nH]ncc1Cl)N=C(Nc1ccccn1)N2 (stereo not given) | 0.613 | 
COC(=O)c1ccc2nc(NC3=NC(c4[nH]ncc4Cl)C4=C(CCCC4=O)N3)oc2c1 (stereo not given) | -1.92 | 
O=C1CCCC2=C1C(c1[nH]ncc1Cl)N=C(Nc1nc3cccc(Cl)c3o1)N2 (stereo not given) | 4.36 | 
Cn1c(NC2=NC3(CCCC3)C3=C(CCCC3=O)N2)nc2ccccc21 | 3.5 | 
O=C(Nc1ncc([S+](=O)([O-])N2CCOCC2)s1)c1cccc(Br)c1 | -2.8 | 
O=C1C2=C(CN1c1ccccc1)NC(Nc1nc3ccccc3o1)=NC2c1ccccc1Cl (stereo not given) | -6.41 | 
Cc1nc(Nc2nc3ccccc3o2)nc2c1CCCC2 | -1.21 | 
O=C1CCCC2N=C(Nc3nc4ccccc4o3)CC(c3ccccc3Cl)C12 (stereo not given) | 3.86 | 
CC1=C(C(=O)Nc2noc3ccccc23)C(c2nn(C)cc2Cl)N=C(Nc2nc3ccccc3o2)N1 (stereo not given) | 2.33 | 
O=C1CCCC2=C1C(c1ccc(F)cc1)N=C(Nc1nc3ccccc3o1)N2 (stereo not given) | -5.82 | 
O=C1CCCC2=C1C(c1[nH]ncc1Cl)NC(=NCc1ccoc1)N2 (stereo not given) | 2.25 | 
O=C1CCCC2=C1C(c1ncccc1Br)N=C(Nc1nc3ccccc3o1)N2 (stereo not given) | -27.8 | 
O=C1CCCC2=C1C(c1ccccc1Br)N=C(Nc1nc3ccccc3o1)N2 (stereo not given) |  | 6.11 µM (active)
Cn1cnc(CN=C2NC3=C(C(=O)CCC3)C(c3[nH]ncc3Cl)N2)c1 (stereo not given) | -0.525 | 
O=C1CCCC2=C1C(c1[nH]ncc1Cl)NC(=NCCc1ccc(O)cc1)N2 (stereo not given) | 3.03 | 
